# Experiments:
# Experiment in all cases: PBM binding z-score (relative to random genomic background probes); higher = stronger binding; sequences stand for … in GC…GCGATTGACAGCGTAGAATGAAGG
# [1] = tested on: RARb homodimer (NR concentration 270 nM)
# Procedure, shortened: (§1)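 On custom Agilent 4×180K arrays, double-stranded probes with 34-nt variable regions carried direct-repeat seeds, single-nucleotide variants, half-site ablations or random human genomic background. Ligand-free nuclear receptor dimers were applied for 1 h, and binding was read with antibodies against each partner (one per run). Binding z-scores come from regression-normalized fluorescence, with the random background probes as reference.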
# [2] = tested on: RARg:RXRa (NR concentration 270 nM, RXRa partner concentration 90 nM)
# Procedure, shortened: as §1
# [3] = tested on: RARg homodimer (NR concentration 270 nM)
# Procedure, shortened: as §1
# [4] = tested on: RXRa DBDmut IVT, anti-RXR (DBD mutation: RXRa K156A/R161A, NR concentration 90 nM)
# Procedure, shortened: as §1
# [5] = tested on: RXRa homodimer (NR concentration 180 nM)
# Procedure, shortened: as §1
# [6] = tested on: THRa:RXRa (NR concentration 90 nM, RXRa partner concentration 90 nM)
# Procedure, shortened: as §1
# [7] = tested on: THRa homodimer (NR concentration 90 nM)
# Procedure, shortened: as §1
# [8] = tested on: VDR:RXRa (NR concentration 270 nM, RXRa partner concentration 90 nM)
# Procedure, shortened: as §1
# [9] = tested on: VDR homodimer (NR concentration 270 nM)
# Procedure, shortened: as §1
Sequence,PBM binding z-score [1],PBM binding z-score [2],PBM binding z-score [3],PBM binding z-score [4],PBM binding z-score [5],PBM binding z-score [6],PBM binding z-score [7],PBM binding z-score [8],PBM binding z-score [9]
CCTGCTAGGTCAATCGTCAGCTAAAGCAGCTCGC,2.83,3.59,4.42,1.78,2.15,2.11,0.36,0.744,-0.0155
CTCGAAAGGTCGGTTGAGGTGCGTATACGGATAA,1.76,2.59,2.85,0.676,2.12,3.88,-0.208,2.09,0.626
TAGCCTAGGTCAGATCGTGCCAGTATACGCTATA,2.22,2.83,3.28,-0.193,1.33,2.46,0.0586,0.516,-0.325
GCGACTGGGACAAAGCAGGTTACCATAAGGTTGG,0.587,0.308,0.367,-0.523,0.419,1.59,0.162,-0.0797,-0.161
AGAATGAGCTTATACGTAGATCAGGGAAGAAAGT,-0.75,-0.102,-0.0616,-0.769,-0.13,-0.46,-0.669,-0.451,-0.447
ATCTCTAGATAACCAAGTTCAGTGAATGCCGAAC,1.07,0.446,0.535,0.852,0.659,0.42,0.172,1.16,2.11
TCATATAGGTAAATGCTACGTGAAAGTCCGATCT,-0.0537,0.346,0.292,1.58,0.839,-0.0231,0.0102,0.947,0.41
CGAACTAGGTCAGCACAGGACAGTGAAGGATGAT,2.69,3.27,4.34,0.563,1.68,3.81,0.48,0.981,-0.111
TCGAGTTGGTCACGGAGGTCACACACGACGGGTA,4.47,4.77,4.81,1.32,4.92,3.77,2.24,5.91,3.52
ATCTCTAGGGAAGACTCAGTTCAGTGAAGAACGC,0.462,-0.132,-0.0509,0.532,-0.129,0.262,0.318,0.408,1.38
TCAGACAGGTGAAGCTAACTCAGGTACGCAGTCG,0.0204,0.241,0.351,0.962,0.617,0.525,-0.351,0.334,-0.124
CGTCCAAGGTAAGCAGGTCAGTGAAAGCGACGTG,2.25,1.08,1.44,-0.436,0.485,1.7,0.269,0.00518,-0.407
TTACCAAGGTGAAGGTCGTTGGTCCCTCTGTAGA,1.98,1.01,0.783,0.488,1.27,2.29,1.1,0.994,0.98
ATCGAAAGGTCGACGAGGTGAGTACACACCGTTT,3.26,4.26,4.18,1.34,4.5,3.7,1.06,5.59,2.27
CCTTACTGGTCACTGACAGGTTATAGCATTTGGA,1.55,1.76,1.32,0.856,0.874,0.492,0.796,0.592,0.63
CGTCCACGGTCAGCAGGTCAGTGAAAGCGACGTG,3.48,2.99,3.3,0.0347,0.719,1.22,-0.0318,0.107,-0.234
CCGACTGGGGCAGAAAGCTTACCATACCATCCGG,-0.46,-0.395,-0.221,-0.744,-0.422,-0.808,-0.889,-0.904,-0.719
CGAACGACGGCATGAGTTGATAGCAAATGCCGAT,-1.1,-0.397,-0.191,-0.218,-0.57,-0.799,-1.12,-0.72,-0.0876
TCTTGTCGATCAATAGAGGTTAAGAAAGTGCGCT,1.53,0.847,0.688,0.601,1.46,1.94,-0.159,1.86,0.435
ATATGTAGGTTACAACCGGGTCATTCAGGCTATG,2.97,3.92,2.19,0.912,3.49,3.73,2.16,4.56,3.06
AGAATTAGGTTATACGTAGATCAGGGAAGAAAGT,0.51,0.538,0.552,0.428,0.592,0.759,0.539,0.22,0.454
TAGCCTAGGTCAGATCGGGCCAGTTTACGCTATA,1.83,2.54,3.36,-0.346,1.21,3.76,0.0282,0.663,-0.339
CGAACTAGGTCAAGGACGGTGAATCTCCGCACGC,2.96,3.53,4.38,0.975,2.64,2.88,1.24,1.14,-0.409
GCAGACAGGTGAAACGCAGGTAACTCAAGGTGGC,0.0427,0.907,0.318,-0.708,0.523,1.76,-0.397,-0.431,-0.202
ACTATTAGTTGAGCCGAGGGCAACCGATAGGTTG,1.35,0.604,0.752,0.39,0.52,2.57,0.523,0.613,0.692
ATACGTAGGTTAGCTGGGGTCATTCAGACTAGGC,3.71,4.03,3.01,1.65,5.42,4.9,2.74,6.12,4.13
